In PubChem BioAssay AID1159580 (chemical genetic matrix, 2015):
The campaign covered roughly 5,500 compounds. About 2,000 (36%) were called active. Inconclusive results (about 18%) are left out. Cut-off read from the data, not from the text of the source: active = normalized growth mostly below about 0.91 (no sharp cut-off); inconclusive = no clear call, values can overlap the other calls; inactive = mostly above about 0.92. Some of the results follow.

Test: chemical genetic growth profiling, strain panel (AID 1159580);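 note: tested at 20 µM; growth read once vehicle control cultures reached saturation at 30 °C; 1 = growth at the plate median or of vehicle wells; lower values mean less growth of the strain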
Conditions: S. cerevisiae deletion strains, growth OD

Measured: normalized growth

CNC(=O)Oc1ccccc1OC(C)C
inactive: locus YAL013W, strain DEP1, hits give low values 1.01 | locus YAL021C, strain ccr4, hits give low values 0.987 | locus YAL026C, strain drs2, hits give low values 0.99 | locus YAL030W, strain snc1, hits give low values 0.992 | locus YBL061C, strain skt5, hits give low values 0.987 | locus YBR009C, strain hhf1, hits give low values 0.99 | locus YBR021W, strain FUR4, hits give low values 1.02 | locus YBR023C, strain chs3, hits give low values 0.985 | locus YBR171W, strain sec66, hits give low values 0.97 | locus YBR229C, strain ROT2, hits give low values 1.02 | locus YBR231C, strain swc5, hits give low values 0.984 | locus YBR279W, strain paf1, hits give low values 0.989 | locus YCL011C, strain gbp2, hits give low values 0.994 | locus YCL016C, strain dcc1, hits give low values 0.99 | locus YCL029C, strain bik1, hits give low values 0.994 | locus YCL061C, strain MRC1, hits give low values 0.994 | locus YCL069W, strain vba3, hits give low values 0.989 | locus YCR088W, strain abp1, hits give low values 0.99 | locus YDL005C, strain med2, hits give low values 0.985 | locus YDL035C, strain GPR1, hits give low values 1.03 | locus YDL040C, strain nat1, hits give low values 0.979 | locus YDL074C, strain BRE1, hits give low values 1.08 | locus YDL101C, strain DUN1, hits give low values 1.02 | locus YDL134C, strain PPH21, hits give low values 1.02 | locus YDL185W, strain tfp1, hits give low values 0.979 | locus YDL192W, strain arf1, hits give low values 0.989 | locus YDR001C, strain nth1, hits give low values 0.993 | locus YDR069C, strain doa4, hits give low values 0.983 | locus YDR101C, strain arx1, hits give low values 0.983 | locus YDR137W, strain rgp1, hits give low values 1.05 | locus YDR150W, strain NUM1, hits give low values 1.02 | locus YDR159W, strain sac3, hits give low values 0.973 | locus YDR162C, strain NBP2, hits give low values 1.01 | locus YDR195W, strain ref2 0.915 | locus YDR297W, strain sur2, hits give low values 0.998 | locus YDR318W, strain mcm21, hits give low values 0.996 | locus YDR334W, strain swr1, hits give low values 0.982 | locus YDR335W, strain msn5, hits give low values 0.998 | locus YDR388W, hits give low values 0.986 | locus YDR392W, strain spt3, hits give low values 0.978 | locus YDR502C, strain sam2, hits give low values 1 | locus YEL003W, strain gim4, hits give low values 0.993 | locus YEL037C, strain rad23, hits give low values 0.989 | locus YEL061C, strain CIN8 (second series), hits give low values 0.983 | locus YEL061C, strain CIN8, hits give low values 1.01 | locus YER015W, strain faa2, hits give low values 0.991 | locus YER016W, strain bim1, hits give low values 0.991 | locus YER110C, hits give low values 0.994 | locus YER111C, strain swi4, hits give low values 0.984 | locus YER155C, strain BEM2 (second series), hits give low values 0.97 | locus YER155C, strain BEM2, hits give low values 1.02 | locus YER167W, strain BCK2, hits give low values 1 | locus YFR010W, strain ubp6, hits give low values 0.992 | locus YGL078C, strain dbp3, hits give low values 0.966 | locus YGL086W, strain mad1, hits give low values 0.994 | locus YGL167C, strain pmr1, hits give low values 0.987 | locus YGL173C, strain kem1, hits give low values 0.987 | locus YGL227W, strain vid30, hits give low values 0.982 | locus YGL240W, strain doc1, hits give low values 0.974 | locus YGL248W, strain PDE1, hits give low values 1.02 | locus YGL253W, strain hxk2, hits give low values 0.99 | locus YGR078C, strain PAC10, hits give low values 1.03 | locus YGR135W, strain pre9, hits give low values 0.993 | locus YGR229C, strain SMI1, hits give low values 1.03 | locus YGR252W, strain gcn5, hits give low values 0.991 | locus YHR013C, strain ard1, hits give low values 0.954 | locus YHR027C, strain rpn1, hits give low values 0.996 | locus YHR030C, strain SLT2, hits give low values 1.02 | locus YHR079C, strain IRE1 (second series), hits give low values 0.988 | locus YHR094C, strain hxt1, hits give low values 0.992 | locus YHR129C, strain ARP1, hits give low values 1.03 | locus YHR142W, strain chs7, hits give low values 1 | locus YHR200W, strain rpn10, hits give low values 0.986 | locus YIL066C, strain RNR3, hits give low values 1.02 | locus YIL073C, strain SPO22, hits give low values 0.999 | locus YIL125W, strain kgd1, hits give low values 0.984 | locus YIR030C, strain dcg1, hits give low values 0.986 | locus YJL092W, strain hpr5, hits give low values 0.998 | locus YJL095W, strain BCK1 (second series), hits give low values 0.986 | locus YJL095W, strain BCK1, hits give low values 1.02 | locus YJL115W, strain asf1, hits give low values 0.972 | locus YJL129C, strain trk1, hits give low values 0.986 | locus YJL134W, strain LCB3, hits give low values 1.02 | locus YJL154C, strain vps35, hits give low values 0.993 | locus YJL164C, strain tpk1, hits give low values 0.996 | locus YJL166W, strain qcr8, hits give low values 0.994 | locus YJL168C, strain set2, hits give low values 0.989 | locus YJL187C, strain SWE1 (second series), hits give low values 1.02 | locus YJL187C, strain SWE1, hits give low values 0.995
